According to PubChem BioAssay (NCATS):
Records with an inconclusive call do not appear. A call without a number means that no potency is given here. Calls of active or inactive are those of the source. Unless noted, the call rests on the fitted dose curve; in most records, active means well fitted curve in the direction sought with a large enough effect; inconclusive means small, poorly fitted or top-dose-only effect, or another doubt; inactive means no such curve, though single readings can be large; an effect the other way counts as inactive or inconclusive.

Tests used:
[1] = biological target: DNA polymerase III PolC-type (Bacillus subtilis (strain 168)) (UniProt P13267); assay: qHTS Validation Assay for the Inhibitors of DNA Replication in Gram-Positive Bacteria (AID 485295);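 further: reconstituted holoenzyme with PolC plus beta clamp SSB and primase; PicoGreen fluorescence of double-stranded DNA made on primed circular M13 template; series mostly up to about 57 µM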
Sequence of DNA polymerase III PolC-type (Bacillus subtilis (strain 168)) (P13267 whole entry, looked up): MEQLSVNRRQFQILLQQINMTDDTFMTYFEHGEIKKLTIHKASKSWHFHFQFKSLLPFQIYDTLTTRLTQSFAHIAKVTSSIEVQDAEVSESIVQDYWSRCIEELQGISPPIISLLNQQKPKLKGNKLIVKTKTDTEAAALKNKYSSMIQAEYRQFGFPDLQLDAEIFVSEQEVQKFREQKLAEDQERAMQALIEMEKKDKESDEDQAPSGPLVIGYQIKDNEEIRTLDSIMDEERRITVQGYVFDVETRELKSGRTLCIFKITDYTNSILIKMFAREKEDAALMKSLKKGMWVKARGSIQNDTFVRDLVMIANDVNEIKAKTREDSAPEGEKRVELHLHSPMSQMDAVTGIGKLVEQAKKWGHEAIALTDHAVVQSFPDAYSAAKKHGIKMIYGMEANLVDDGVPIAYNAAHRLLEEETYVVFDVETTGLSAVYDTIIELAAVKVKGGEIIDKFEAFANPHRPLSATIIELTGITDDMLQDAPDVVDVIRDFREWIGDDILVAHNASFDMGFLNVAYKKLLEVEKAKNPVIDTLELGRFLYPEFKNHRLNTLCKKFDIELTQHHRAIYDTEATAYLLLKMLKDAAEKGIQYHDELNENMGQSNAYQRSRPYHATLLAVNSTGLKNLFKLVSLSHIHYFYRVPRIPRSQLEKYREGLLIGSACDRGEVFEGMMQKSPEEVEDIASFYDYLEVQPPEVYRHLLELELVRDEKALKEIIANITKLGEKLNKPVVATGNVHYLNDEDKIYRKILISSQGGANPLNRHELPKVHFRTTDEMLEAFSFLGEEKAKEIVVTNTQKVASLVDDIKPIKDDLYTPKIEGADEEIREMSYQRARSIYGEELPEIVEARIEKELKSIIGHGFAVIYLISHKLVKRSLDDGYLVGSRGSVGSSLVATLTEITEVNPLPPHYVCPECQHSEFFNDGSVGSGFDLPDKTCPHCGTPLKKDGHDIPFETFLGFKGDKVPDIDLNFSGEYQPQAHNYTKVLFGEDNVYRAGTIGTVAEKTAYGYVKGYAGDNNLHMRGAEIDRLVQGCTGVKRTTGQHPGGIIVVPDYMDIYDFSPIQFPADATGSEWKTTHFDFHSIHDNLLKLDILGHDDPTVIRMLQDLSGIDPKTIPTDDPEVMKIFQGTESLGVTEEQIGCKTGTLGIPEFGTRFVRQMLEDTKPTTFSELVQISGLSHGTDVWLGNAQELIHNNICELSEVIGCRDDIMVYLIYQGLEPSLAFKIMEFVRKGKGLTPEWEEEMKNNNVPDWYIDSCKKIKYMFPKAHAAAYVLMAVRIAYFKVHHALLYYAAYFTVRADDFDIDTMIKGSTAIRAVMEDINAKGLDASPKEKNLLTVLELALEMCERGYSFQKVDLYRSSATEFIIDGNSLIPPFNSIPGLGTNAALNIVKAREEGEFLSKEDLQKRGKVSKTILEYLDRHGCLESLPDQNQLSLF
Procedure, shortened: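 PicoGreen fluorescence (ex 480–485/em 535–540 nm) reports dsDNA synthesized on ssM13Gori template with dNTPs/NTPs. Enzyme: holoenzyme rebuilt from purified PolC, beta subunit, SSB and primase. Compound preincubated before substrate addition; RT throughout.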

[2] = biological target: Tumor susceptibility gene 101 protein (Homo sapiens) (UniProt Q99816); assay: qHTS Validation Assay for Iinhibitors of HIV-1 Budding by Blocking the Interaction of PTAP/TSG101 (AID 485342; calls by dose curve)
Procedure, shortened: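 FP read-out: FITC-PTAP peptide, 50 nM final, binding Tsg101 binding domain, 10 uM final; 20 min r.t.; 10 mM HEPES pH 7.5, 0.15 M NaCl, 0.01% Tween 20, 3 mM EDTA, 0.1 mM TCEP.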

[3] = qHTS Validation Assay to Find Inhibitors of Chronic Active B-Cell Receptor Signaling (AID 485345; active means well fitted curve in the direction sought with a large enough effect in the main read-out, with a control signal flat, not every such curve was filed as active)
Procedure, shortened: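 TMD8 ABC-DLBCL cells stably carrying doxycycline-inducible IkappaBalpha–green luciferase fusion plus unfused red luciferase; compounds 46 uM to 3 nM, 4 h at 37C with doxycycline. Corrected green/red luminescence ratio normalized to 10 uM MG-132 and basal cell wells; curves fitted.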

[4] = Quantitative high throughput screen for delayed death inhibitors of the malarial parasite plastid, 48 hour incubation (AID 488752); further: nearly all actives have a fitted effect of over 65% in size
Procedure, shortened: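 Erythrocytes infected with firefly luciferase-expressing P. falciparum (2% hematocrit, 0.1% parasitemia) cultured with compound for 48 h at 37 C, 5% CO2, in RPMI 1640/0.5% Albumax. Growth inhibition read as loss of luminescence.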

[5] = biological target: Thioredoxin reductase 1, cytoplasmic (Rattus norvegicus) (UniProt O89049); assay: qHTS Assay for Substrates of Mammalian Selenoprotein Thioredoxin Reductase 1 (TrxR1) (AID 488772);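 further: NADPH fluorescence in the first read after selenite addition and not the 8 min delta; series mostly up to about 57 µM; a drop in NADPH fluorescence below the no-compound background marks a TrxR1 substrate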
Sequence of Thioredoxin reductase 1, cytoplasmic (Rattus norvegicus) (O89049 whole entry, looked up): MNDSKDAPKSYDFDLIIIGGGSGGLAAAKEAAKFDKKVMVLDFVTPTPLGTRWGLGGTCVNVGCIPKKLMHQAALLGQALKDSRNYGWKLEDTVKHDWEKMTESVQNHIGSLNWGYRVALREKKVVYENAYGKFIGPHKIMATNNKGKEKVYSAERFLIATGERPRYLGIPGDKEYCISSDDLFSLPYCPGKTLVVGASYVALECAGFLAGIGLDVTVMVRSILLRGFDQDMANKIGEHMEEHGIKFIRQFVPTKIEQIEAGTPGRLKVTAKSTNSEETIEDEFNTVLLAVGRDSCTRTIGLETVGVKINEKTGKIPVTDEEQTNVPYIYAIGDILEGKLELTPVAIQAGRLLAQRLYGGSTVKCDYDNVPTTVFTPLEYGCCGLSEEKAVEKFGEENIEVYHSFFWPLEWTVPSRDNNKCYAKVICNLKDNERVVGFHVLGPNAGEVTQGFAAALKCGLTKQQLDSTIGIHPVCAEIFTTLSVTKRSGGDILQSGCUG
Procedure, shortened: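 Quantitative HTS in Tris-HCl buffer at pH 7.5 with EDTA and Tween-20, using rat TrxR1, 400 uM NADPH and 400 uM selenite (final). A fall in initial NADPH fluorescence relative to background marked substrate behaviour.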

[6] = biological target: Flap endonuclease 1 (Homo sapiens) (UniProt P39748); assay: qHTS Validation Assay for the Inhibitors of Human Flap endonuclease 1 (FEN1) (AID 488816); further: potency means the concentration at half of the fitted maximal effect
Procedure, shortened: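 Human FEN1 (10 nM) preincubated 15 min at room temperature with compounds, then flap DNA substrate added at 50 nM final. Fluorescence read at 0 and 15 min; concentration-response fitted with four-parameter Hill equation.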

[7] = biological target: M-phase phosphoprotein 8 (Homo sapiens) (UniProt Q99549); assay: qHTS Validation Assay for Inhibitors for MPP8 Chromodomain Interactions with Methylated Histone Tails (AID 488949); further: nearly all actives have a fitted effect of over 55% in size; further: potency means the concentration at half of the fitted maximal effect
Sequence of M-phase phosphoprotein 8 (Homo sapiens) (Q99549 whole entry, looked up): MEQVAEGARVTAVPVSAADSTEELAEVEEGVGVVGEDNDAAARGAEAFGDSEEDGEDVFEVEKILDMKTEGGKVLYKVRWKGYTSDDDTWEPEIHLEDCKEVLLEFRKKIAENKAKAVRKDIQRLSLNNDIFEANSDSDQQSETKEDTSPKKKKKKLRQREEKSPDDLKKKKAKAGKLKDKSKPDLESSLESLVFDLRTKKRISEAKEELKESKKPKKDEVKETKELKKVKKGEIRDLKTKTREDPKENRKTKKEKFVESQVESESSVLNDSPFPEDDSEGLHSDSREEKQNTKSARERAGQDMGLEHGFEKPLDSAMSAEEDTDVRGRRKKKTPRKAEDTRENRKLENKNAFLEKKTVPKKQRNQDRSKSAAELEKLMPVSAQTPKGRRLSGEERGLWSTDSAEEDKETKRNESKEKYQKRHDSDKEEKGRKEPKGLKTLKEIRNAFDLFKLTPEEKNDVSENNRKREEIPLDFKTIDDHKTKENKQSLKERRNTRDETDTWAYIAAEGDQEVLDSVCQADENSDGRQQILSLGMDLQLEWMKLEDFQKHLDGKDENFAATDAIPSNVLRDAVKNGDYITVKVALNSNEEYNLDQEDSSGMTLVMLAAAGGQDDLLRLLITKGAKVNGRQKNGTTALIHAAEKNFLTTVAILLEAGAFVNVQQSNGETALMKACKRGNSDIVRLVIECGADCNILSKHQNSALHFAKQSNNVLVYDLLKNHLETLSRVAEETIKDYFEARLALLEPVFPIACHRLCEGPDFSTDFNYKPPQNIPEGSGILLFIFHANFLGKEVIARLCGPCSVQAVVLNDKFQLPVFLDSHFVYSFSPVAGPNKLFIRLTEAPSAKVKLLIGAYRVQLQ
Procedure, shortened: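 AlphaScreen read-out: streptavidin donor and nickel chelate acceptor beads (final 10 ug/mL), 30 min in the dark at RT. Complex of 50 nM MPP8 and 50 nM b-H3(1-18)K9me3 peptide had been exposed to compounds for 30 min beforehand.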

[8] = biological target: Chromobox protein homolog 1 (Homo sapiens) (UniProt P83916); assay: qHTS Validation Assay for Inhibitors of HP1-beta Chromodomain Interactions with Methylated Histone Tails (AID 488953); further: nearly all actives have a fitted effect of over 50% in size; further: potency means the concentration at half of the fitted maximal effect
Procedure, shortened: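 HP1-beta (50 nM) preformed 30 min with biotinylated H3(1-18)K9me3 peptide (50 nM) in PBS pH 7.4, 0.01% Tween-20. Compounds added for 30 min at room temperature. Complex disruption read by AlphaScreen with streptavidin donor/nickel chelate acceptor beads (10 ug/mL each).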

[9] = biological target: Methanococcus maripaludis chaperonin (MmCpn) (UniProt Q6LX38); assay: High-Throughput Screening for Modulators of Cytosolic Chaperonin Activity: MmCpn Primary Screen (AID 488978);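 further: 50 nM MmCpn enzyme hydrolysing 30 µM ATP at 37 °C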
Sequence of Methanococcus maripaludis chaperonin (MmCpn) (Q6LX38 1-543): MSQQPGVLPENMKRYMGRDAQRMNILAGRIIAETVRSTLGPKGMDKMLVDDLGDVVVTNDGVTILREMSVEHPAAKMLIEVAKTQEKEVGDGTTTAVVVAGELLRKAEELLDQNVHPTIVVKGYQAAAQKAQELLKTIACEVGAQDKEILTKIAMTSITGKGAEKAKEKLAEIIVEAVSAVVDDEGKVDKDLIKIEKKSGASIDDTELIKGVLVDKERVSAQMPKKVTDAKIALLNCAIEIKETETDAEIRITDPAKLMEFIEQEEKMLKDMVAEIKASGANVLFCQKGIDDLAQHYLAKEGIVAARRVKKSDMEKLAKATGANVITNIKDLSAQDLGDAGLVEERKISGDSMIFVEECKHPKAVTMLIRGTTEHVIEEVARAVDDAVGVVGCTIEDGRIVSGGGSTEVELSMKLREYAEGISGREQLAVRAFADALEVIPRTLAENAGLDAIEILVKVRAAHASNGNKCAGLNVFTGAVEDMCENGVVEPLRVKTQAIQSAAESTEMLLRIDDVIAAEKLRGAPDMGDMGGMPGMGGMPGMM
Procedure, shortened: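 ADP formation read by HTRF Transcreener, 665/590 nm emission after 320 nm excitation. Enzyme: archaeal chaperonin at 50 nM final; substrate ATP 30 uM final; 10 min, 37C, after 5 min compound preincubation at RT.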

[10] = biological target: Transient receptor potential cation channel subfamily V member 1 (Homo sapiens) (UniProt Q8NER1); assay: HTS Assay for Compounds that Act as Enhancers of the Vanilloid Receptor 1 (AID 488979)
Procedure, shortened: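 TRPV1 cells loaded with Fluo-8 calcium dye; compound added and Ca2+ signal (ex 480/em 520 nm) followed 3 min, then capsaicin at EC20 added and read 2 more min to detect enhancement.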

[11] = biological target: D(1A) dopamine receptor (Homo sapiens) (UniProt P21728); assay: HTS Assay for Allosteric Agonists of the Human D1 Dopamine Receptor: Primary Screen for Agonists (AID 488981)
Sequence of D(1A) dopamine receptor (Homo sapiens) (P21728 whole entry, looked up): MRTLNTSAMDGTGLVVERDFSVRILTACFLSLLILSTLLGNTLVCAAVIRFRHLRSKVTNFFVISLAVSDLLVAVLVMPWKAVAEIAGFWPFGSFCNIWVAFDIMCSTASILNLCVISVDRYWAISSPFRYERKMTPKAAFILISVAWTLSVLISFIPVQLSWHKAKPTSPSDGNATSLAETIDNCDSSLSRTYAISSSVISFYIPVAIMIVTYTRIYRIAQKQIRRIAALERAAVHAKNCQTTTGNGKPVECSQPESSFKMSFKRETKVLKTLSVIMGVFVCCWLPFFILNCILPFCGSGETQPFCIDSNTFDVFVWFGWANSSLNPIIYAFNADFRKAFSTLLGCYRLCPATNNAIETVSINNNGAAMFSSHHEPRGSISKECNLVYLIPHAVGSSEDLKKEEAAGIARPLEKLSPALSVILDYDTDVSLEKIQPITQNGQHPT
Procedure, shortened: (§1)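 Tetracycline-induced HEK293 Trex D1 cells with forced coupling to calcium, loaded with no-wash calcium dye; kinetic fluorescence read 180 s after compound addition for agonism, then a further 180 s after an EC20 dopamine challenge for potentiation.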

[12] = biological target: D(1A) dopamine receptor (Homo sapiens) (UniProt P21728); assay: HTS Assay for Allosteric Agonists of the Human D1 Dopamine Receptor: Primary Screen for Potentiators (AID 488982)
Procedure, shortened: as §1

[13] = biological target: D(1A) dopamine receptor (Homo sapiens) (UniProt P21728); assay: HTS Assay for Allosteric Agonists of the Human D1 Dopamine Receptor: Primary Screen for Antagonists (AID 488983);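 further: calcium flux response to an EC80 dopamine challenge measured with no-wash dye; nearly all actives have a fitted effect of over 65% in size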; further: potency means the concentration at half of the fitted maximal effect
Procedure, shortened: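 Tetracycline-induced HEK293 T-REx D1 line, force-coupled to calcium flux, read with no-wash calcium dye. Compound added after 10 s baseline, read 180 s for agonism, then EC80 dopamine added and read a further 180 s.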

[14] = biological target: Beta-2 adrenergic receptor (Homo sapiens) (UniProt P07550); assay: qHTS validation assay of beta-arrestin-biased ligands of beta2-adrenergic receptor (AID 485366)
Procedure, shortened: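 Tango cells expressing recombinant beta2-AR and beta-arrestin with tTA-driven luciferase, in DMEM with 1% FBS. Compounds were titrated up to 46 microM for 18 hr at 37 degrees C. Luminescence was read 15 min after substrate; curves were fitted and class-assigned.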

[15] = Quantitative high throughput screen for delayed death inhibitors of the malarial parasite plastid, 96 hour incubation (AID 488745); further: series mostly up to about 29 µM; nearly all actives have a fitted effect of over 70% in size
Procedure, shortened: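 Luciferase-expressing P. falciparum in erythrocytes (2% hematocrit, 0.1% parasitemia) incubated with compound for 96 h at 37 C, 5% CO2, in RPMI 1640 with 0.5% Albumax. Growth inhibition read as decreased luminescence.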

[16] = biological target: Thioredoxin reductase 1, cytoplasmic (Rattus norvegicus) (UniProt O89049); assay: qHTS Assay for Inhibitors of Mammalian Selenoprotein Thioredoxin Reductase 1 (TrxR1) (AID 488773); conditions: Potency: inhibition;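 further: drop in NADPH fluorescence over an 8 min run after selenite addition; series mostly up to about 57 µM; nearly all actives have a fitted effect of over 40% in size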
Procedure, shortened: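 Steps: enzyme (90 nM) plus NADPH (400 uM final), 5 min at ~22 deg C; compound added, 15 min; selenite (400 uM final) added; fluorescence followed for 8 min. Concentration-response curves derived from the normalized delta values.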

[17] = biological target: Thyrotropin receptor (Homo sapiens) (UniProt P16473); assay: qHTS Assay for Antagonists of the Thyroid Stimulating Hormone Receptor (AID 488980); further: series mostly up to about 58 µM
Sequence of Thyrotropin receptor (Homo sapiens) (P16473 whole entry, looked up): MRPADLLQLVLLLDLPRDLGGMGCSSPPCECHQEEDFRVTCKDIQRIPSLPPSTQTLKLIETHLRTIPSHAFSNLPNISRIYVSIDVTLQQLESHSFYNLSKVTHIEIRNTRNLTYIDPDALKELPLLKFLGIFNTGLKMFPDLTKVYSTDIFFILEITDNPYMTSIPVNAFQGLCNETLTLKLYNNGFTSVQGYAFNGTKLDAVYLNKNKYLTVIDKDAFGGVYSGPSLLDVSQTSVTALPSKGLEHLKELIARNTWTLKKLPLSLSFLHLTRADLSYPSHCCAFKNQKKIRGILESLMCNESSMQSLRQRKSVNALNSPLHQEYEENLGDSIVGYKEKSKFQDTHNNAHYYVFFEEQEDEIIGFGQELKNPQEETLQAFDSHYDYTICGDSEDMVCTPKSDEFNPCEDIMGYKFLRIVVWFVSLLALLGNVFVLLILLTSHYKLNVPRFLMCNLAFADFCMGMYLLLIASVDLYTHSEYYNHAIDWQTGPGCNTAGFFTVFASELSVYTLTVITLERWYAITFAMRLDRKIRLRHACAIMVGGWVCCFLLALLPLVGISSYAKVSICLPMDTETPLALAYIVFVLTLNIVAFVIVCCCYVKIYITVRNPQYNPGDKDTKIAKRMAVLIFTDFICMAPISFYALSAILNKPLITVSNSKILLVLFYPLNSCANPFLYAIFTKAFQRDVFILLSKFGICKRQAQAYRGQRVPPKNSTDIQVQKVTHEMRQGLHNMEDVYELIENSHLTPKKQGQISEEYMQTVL
Procedure, shortened: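 TSHR-HEK293 cells; 70 uM RO 20-1724 PDE inhibitor; compound + EC80 TSH (4 nM final); anti-cAMP cryptate antibody/cAMP-d2 in lysis buffer, 30 min RT; HTRF 665/620 nm read.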

[18] = biological target: ATP-dependent 6-phosphofructokinase (Trypanosoma brucei brucei) (UniProt O15648); assay: qHTS Validation Assay to Find Inhibitors of T. brucei phosphofructokinase (AID 485368)
Sequence of ATP-dependent 6-phosphofructokinase (Trypanosoma brucei brucei) (O15648 whole entry, looked up): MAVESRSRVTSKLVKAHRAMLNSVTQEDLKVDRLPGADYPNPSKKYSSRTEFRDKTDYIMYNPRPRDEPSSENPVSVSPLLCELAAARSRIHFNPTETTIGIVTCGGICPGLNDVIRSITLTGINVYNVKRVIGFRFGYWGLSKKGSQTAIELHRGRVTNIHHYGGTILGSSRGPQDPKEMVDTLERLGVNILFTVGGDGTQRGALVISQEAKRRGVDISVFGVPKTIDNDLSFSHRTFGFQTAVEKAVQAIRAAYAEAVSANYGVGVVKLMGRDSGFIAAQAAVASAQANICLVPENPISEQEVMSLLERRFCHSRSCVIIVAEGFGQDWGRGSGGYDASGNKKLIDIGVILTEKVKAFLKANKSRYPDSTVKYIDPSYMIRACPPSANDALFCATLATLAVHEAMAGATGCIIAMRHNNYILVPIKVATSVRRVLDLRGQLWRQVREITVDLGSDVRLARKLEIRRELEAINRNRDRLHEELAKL
Procedure, shortened: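 Activity was read as ADP production by luminescence (ADP-Glo) after 45 min at room temperature. The enzyme was 1.25nM PFK in 0.1M TEA pH 8.0 with 0.5 mM F6P, 0.1mM ATP and 5 mM MgCl2. Compounds were titrated up to 57 uM and % activity normalized to no-enzyme and full-enzyme controls.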

[19] = biological target: ATP-dependent 6-phosphofructokinase (Trypanosoma brucei brucei) (UniProt O15648); assay: qHTS Assay to Find Inhibitors of T. brucei phosphofructokinase: hit validation (AID 492961); further: series mostly up to about 51 µM
Procedure, shortened: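 Luminescence from ADP-Glo reports ADP generated as T. brucei PFK (1.25 nM) phosphorylates 0.5 mM fructose-6-phosphate using 0.1 mM ATP. Reactions ran 45 min at room temperature, pH 8.0.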

Row | SMILES | Potency [1] | outcome [2] | Potency [3] | Potency [4] | outcome [5] | Potency [6] | Potency [7] | Potency [8] | outcome [9] | outcome [10] | Potency [11] | Potency [12] | Potency [13] | outcome [14] | Potency [15] | Potency [16] | outcome [17] | Potency [18] | Potency [19]
1 | CC(C)NCC(O)COc1ccc(CCOCC2CC2)cc1 (stereo not given) | inactive | inactive | inactive | inactive | inactive | inactive | inactive | inactive | inactive | inactive | inactive | inactive | inactive | – | – | – | – | – | –
2 | Cn1c(=O)c2[nH]cnc2n(C)c1=O | inactive | inactive | – | inactive | inactive | inactive | inactive | inactive | inactive | inactive | inactive | inactive | inactive | inactive | inactive | inactive | inactive | – | –
3 | Nc1c2c(nc3ccccc13)CCCC2 | inactive | inactive | inactive | – | – | inactive | inactive | inactive | inactive | inactive | inactive | inactive | inactive | – | – | – | inactive | – | –
4 | COc1cc2nc(N3CCN(C(=O)c4ccco4)CC3)nc(N)c2cc1OC | inactive | inactive | inactive | – | inactive | – | – | inactive | inactive | – | inactive | inactive | inactive | inactive | – | inactive | inactive | inactive | –
5 | CN1CCC(=C2c3ccccc3CC(=O)c3sccc32)CC1 | inactive | inactive | inactive | inactive | inactive | inactive | inactive | – | inactive | inactive | inactive | inactive | 2000 nM (active) | inactive | inactive | inactive | inactive | – | –
6 | CN(C)c1nc(N(C)C)nc(N(C)C)n1 | inactive | inactive | inactive | inactive | inactive | inactive | inactive | inactive | inactive | inactive | inactive | inactive | inactive | inactive | – | inactive | inactive | – | inactive
7 | C[C@](N)(Cc1ccc(O)c(O)c1)C(=O)O | inactive | inactive | inactive | inactive | inactive | 844 nM (active) | 1890 nM (active) | 1890 nM (active) | inactive | inactive | inactive | – | inactive | inactive | inactive | – | – | – | inactive
8 | Cc1ccccc1N1C(=O)c2cc(S(N)(=O)=O)c(Cl)cc2NC1C (stereo not given) | inactive | inactive | inactive | inactive | inactive | inactive | inactive | – | inactive | inactive | inactive | inactive | inactive | inactive | inactive | – | inactive | – | –
9 | Cc1cc(C(C)(C)C)cc(C)c1CC1=NCCN1 | inactive | inactive | inactive | inactive | inactive | inactive | – | inactive | inactive | inactive | inactive | inactive | inactive | inactive | inactive | – | inactive | – | inactive
10 | CC(C)C(=O)Nc1ccc([N+](=O)[O-])c(C(F)(F)F)c1 | inactive | inactive | inactive | inactive | inactive | inactive | – | – | inactive | inactive | inactive | – | inactive | inactive | inactive | – | inactive | – | –
11 | Cn1c(=O)c2c(ncn2C)n(C)c1=O | inactive | inactive | inactive | inactive | inactive | – | inactive | inactive | inactive | inactive | inactive | inactive | inactive | inactive | inactive | – | – | – | –
12 | CC1COc2c(N3CCN(C)CC3)c(F)cc3c(=O)c(C(=O)O)cn1c23 (stereo not given) | inactive | inactive | inactive | inactive | inactive | – | inactive | inactive | inactive | inactive | inactive | inactive | inactive | inactive | inactive | inactive | inactive | – | –
13 | NCCCCCC(=O)O | inactive | inactive | inactive | inactive | inactive | inactive | inactive | – | inactive | inactive | inactive | inactive | inactive | inactive | inactive | – | inactive | inactive | inactive
14 | NS(=O)(=O)c1cc2c(cc1Cl)NCNS2(=O)=O | inactive | inactive | inactive | inactive | inactive | inactive | inactive | inactive | inactive | inactive | inactive | inactive | inactive | inactive | inactive | inactive | inactive | – | –
15 | CC(C)Cc1ccc(C(C)C(=O)O)cc1 (stereo not given) | inactive | inactive | inactive | inactive | inactive | – | inactive | inactive | inactive | – | inactive | inactive | inactive | inactive | inactive | inactive | inactive | – | –
16 | COc1ccccc1OCC(O)CN1CCN(CC(=O)Nc2c(C)cccc2C)CC1 (stereo not given) | inactive | inactive | – | inactive | – | inactive | inactive | inactive | inactive | inactive | inactive | inactive | inactive | inactive | inactive | – | inactive | inactive | –
17 | CC(C)NCC(O)c1ccc(O)c(O)c1 (stereo not given) | inactive | inactive | inactive | inactive | inactive | inactive | inactive | 10.6 nM (active) | inactive | inactive | inactive | inactive | inactive | – | inactive | – | inactive | – | –
